Data: PubChem BioAssay
Activity calls are given as the source filed them. Unless noted, no rule for the calls is given here.

Key:
[1] = system: XIP peptide (Xip251-270) binding; assay: XIP fragment 251-270 binding compounds – biochemical, small-molecule microarray, fluorescence 635/667 nm, 0.1 µg/mL protein, primary screen (AID 1182); settings: fluorescent protein binding, 635 nm, higher = more signal, called active from +8 up or from −8 down
XIP peptide (Xip251-270) = assay: compounds binding XIP fragment 251-270 – biochemical, small-molecule microarray, fluorescence 635/667 nm, 0.5 µg/mL protein, primary screen (AID 1183); settings: fluorescence 635 nm, higher = more signal
[2] = blood-stage malaria parasite viability loss – strain 3D7, DAPI fluorescence, 100 nL, primary screen (AID 1184);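 also: parasites grown inside human red blood cells in medium with human serum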; settings: P. falciparum 3D7 growth, 3 d, higher = more signal
[3] = biological target: Homeobox protein Hox-A13 (Mus musculus) (UniProt Q62424); assay: disruptors of Hoxa13 oligonucleotide interaction – biochemical, fluorescence polarization, labeled oligonucleotide, primary screen (AID 1185); settings: Hoxa13:DNA binding, 15 min, higher = more signal, called active from +8 up or from −8 down
[4] = blockers of DNA damage checkpoint Chk1 activation – imaging, HeLa, hydroxyurea, phospho-Chk1 antibody, percent positive cells, primary screen (AID 1186); settings: hydroxyurea-induced phospho-Chk1 immunofluorescence imaging, higher = more signal
[5] = blockers of DNA damage checkpoint Chk1 activation – imaging, HeLa, hydroxyurea, phospho-Chk1 nuclear intensity, primary screen (AID 1187); settings: hydroxyurea-induced phospho-Chk1 immunofluorescence imaging, higher = more signal

Sequence of Homeobox protein Hox-A13 (Mus musculus) (Q62424 whole entry, looked up): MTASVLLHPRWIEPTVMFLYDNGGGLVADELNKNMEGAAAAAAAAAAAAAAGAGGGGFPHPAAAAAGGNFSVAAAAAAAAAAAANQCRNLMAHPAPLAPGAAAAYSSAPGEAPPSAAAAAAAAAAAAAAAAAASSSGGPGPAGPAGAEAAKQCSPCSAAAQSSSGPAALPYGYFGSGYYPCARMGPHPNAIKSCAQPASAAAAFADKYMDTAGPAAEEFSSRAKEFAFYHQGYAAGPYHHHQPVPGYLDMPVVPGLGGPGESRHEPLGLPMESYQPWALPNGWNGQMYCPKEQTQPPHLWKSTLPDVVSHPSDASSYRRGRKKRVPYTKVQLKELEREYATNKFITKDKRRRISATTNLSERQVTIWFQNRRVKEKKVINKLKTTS

Row | SMILES | composite z-score [1] | composite z-score (XIP peptide (Xip251-270)) | z-score [2] | z-score [3] | z-score [4] | z-score [5]
1 | COCC1C2CC[C@H]3C(OCc4ccc(F)cc4C(F)(F)F)OC[C@]4(C)[C@H]3C2=C(CN4C(=O)OC(C)(C)C)[C@H](C)C1COC (some centres not stated) | 1.84 (inactive) | 0.761 | -1.06 | -3 (inactive) | -0.43 (inactive) | -0.0765 (inactive)
2 | Cc1ccc(S[C@]2(C(=O)NCCCN(C)C)CC(=O)N(Cc3ccccc3)[C@@H]2c2ccc(CO)cc2)cc1 | -0.712 (inactive) | 0.135 | -1.07 | -2.18 (inactive) | 0.327 (inactive) | 0.603 (inactive)
3 | O=C(NCC(O)CO)[C@@]1(Cc2ccccc2)COC(c2ccc(OCCCO)cc2)=N1 (some centres not stated) | -0.0623 (inactive) | 0.464 | 0.945 | -5.97 (inactive) | -0.036 (inactive) | 0.238 (inactive)
4 | C=CCOC(=O)[C@@H]1[C@H]2C(=O)O[C@H](c3ccccc3)[C@H](c3ccccc3)N2[C@H](c2ccc(OCCOC(=O)[C@H]3C[C@H]4C(=O)N[C@@H](CC(C)C)C(=O)N4[C@H]3c3cccc(OCCO)c3)cc2)[C@@]12C(=O)Nc1ccc(I)cc12 | 0.559 (inactive) | 0.824 | -1.68 | 2.41 (inactive) | 0.537 (inactive) | 0.273 (inactive)
5 | CC(C)CNC(=O)[C@@]1(C)c2ccccc2C(=O)N(C(C)C)[C@H]1c1ccc(CO)cc1 | -0.776 (inactive) | -0.692 | 1.22 | -1.35 (inactive) | 0.221 (inactive) | -0.0172 (inactive)
6 | CC1(C)C(=O)C(c2ccccc2)=C2CN3C(=O)N(CCc4ccccc4)C(=O)C3(Cc3ccccc3)C=C21 (configuration not stated) | 1.7 (inactive) | -0.119 | -1.34 | -0.335 (inactive) | -0.0628 (inactive) | 0.121 (inactive)
7 | [N-]=[N+]=Nc1ccccc1[C@@H]1OC(c2ccc(OCCCO)cc2)=N[C@]1(CCS(=O)(=O)c1ccccc1)C(=O)O | 0.97 (inactive) | 0.727 | -1.19 | -4.69 (inactive) | -0.273 (inactive) | -0.0293 (inactive)
8 | [N-]=[N+]=NCc1ccccc1C[C@]1(C(=O)NCc2ccccc2)COC(c2ccc(OCCCO)cc2)=N1 | 0.395 (inactive) | 0.689 | -2.45 | -6.24 (inactive) | -0.403 (inactive) | -0.737 (inactive)
9 | O=C1OCCC=C[C@H]2OC34C=CCN(CCN5CCOCC5)C(=O)[C@H]3N(CCO)C(=O)[C@@H]4C12 (some centres not stated) | 0.134 (inactive) | 0.0053 | 0.0863 | -5.81 (inactive) | -0.492 (inactive) | -0.757 (inactive)
10 | [N-]=[N+]=NCc1ccccc1C[C@]1(C(=O)NCC(O)CO)COC(c2ccc(OCCCO)cc2)=N1 (some centres not stated) | 0.54 (inactive) | 0.376 | -2.04 | -4.94 (inactive) | -0.0874 (inactive) | -0.341 (inactive)
11 | OCCCc1cc[n+](Cc2cccc(OC(F)(F)F)c2)cc1 | 0.307 (inactive) | 0.768 | -1.47 | -3.06 (inactive) | -0.284 (inactive) | -0.678 (inactive)
12 | C=CC[C@@]1(C(=O)NCCN2CCOCC2)N=C(c2ccc(OCCCO)cc2)O[C@@H]1c1ccccc1CN=[N+]=[N-] | 1.21 (inactive) | 0.818 | -2.13 | -1.05 (inactive) | -0.336 (inactive) | -0.254 (inactive)
13 | COC(=O)[C@@]1(Cc2ccc(F)cc2)[C@H]2c3cc(C(=O)N(C)C)n(CCCNc4ccc(C(F)(F)F)cc4Cl)c3C[C@H]2CN1C(=O)c1ccccc1 | 0.915 (inactive) | 0.557 | -1.39 | -0.925 (inactive) | 0.456 (inactive) | -0.225 (inactive)
14 | C=CCN1C(=O)[C@@]2(O[C@@H](CCO)[C@H]([Si](C)(C)c3ccc(OC)cc3)[C@H]2C)c2cc(N3C(=O)COc4ccccc43)ccc21 | 1.28 (inactive) | 0.623 | -2.68 | -4.65 (inactive) | -1.39 (inactive) | -0.883 (inactive)
15 | C[N+](C)(C)CCCC[C@@H]1NC(=O)[C@@H]2C[C@H](C(=O)NCCCCCCNC(=O)CS)[C@H](c3cccc(OCCO)c3)N2C1=O | 0.339 (inactive) | 0.623 | -0.198 | -3.62 (inactive) | -0.38 (inactive) | -0.386 (inactive)
16 | C=CCC(OC(C)=O)[C@@H]1[C@@H](N(Cc2ccc(-c3cccc(C(F)(F)F)c3)o2)C(=O)Cc2ccc(OC)cc2)c2cc(OCCCO)ccc2N1C(=O)Cc1ccc(OC)cc1 (some centres not stated) | -0.343 (inactive) | 0.278 | -2.23 | -3.42 (inactive) | -0.186 (inactive) | -0.0407 (inactive)
17 | Cc1cccc(/C=C/C=O)c1 | 0.43 (inactive) | 0.838 | 0.787 | -1.05 (inactive) | 0.381 (inactive) | 0.412 (inactive)
18 | CC(=O)NCCCC[C@@H]1NC(=O)[C@@H]2C[C@H](C(=O)NCc3ccc(F)cc3)[C@H](c3ccc(O)cc3)N2C1=O | 1.64 (inactive) | 1.01 | -0.448 | -1.2 (inactive) | 0.0701 (inactive) | 0.0917 (inactive)
19 | C=CCC(OC(C)=O)[C@@H]1[C@@H](N(Cc2ccc(-c3ccccc3)cc2)C(=O)c2ccc(C)cc2)c2cc(OCCCO)ccc2N1C(=O)c1ccc2ccccc2n1 (some centres not stated) | -0.218 (inactive) | -0.876 | -0.62 | -1.29 (inactive) | -0.641 (inactive) | -0.346 (inactive)
20 | COc1ccc([Si](C)(C)[C@@H]2[C@@H](CCO)O[C@]3(C(=O)N(Cc4ccccc4)c4ccc(N(C=O)c5ccccc5)cc43)[C@H]2C)cc1 | 0.581 (inactive) | 0.573 | -2.79 | -0.204 (inactive) | -1.32 (inactive) | -0.697 (inactive)
21 | COc1ccc(C(=O)Nc2cccc(CN3C(=O)[C@@]4(O[C@@H](CC(=O)N5Cc6ccccc6C[C@H]5CO)[C@H]([Si](C)(C)c5ccc(OC)cc5)[C@H]4C)c4ccccc43)c2)cc1 | 1.44 (inactive) | 0.698 | -2.64 | -3.18 (inactive) | -0.0924 (inactive) | 0.071 (inactive)
22 | CCCNC(=O)[C@@]1(C)c2ccccc2C(=O)N(Cc2cc(C(F)(F)F)cc(C(F)(F)F)c2)[C@H]1c1ccc(CO)cc1 | 0.977 (inactive) | 0.665 | -1.63 | -4.26 (inactive) | -0.0596 (inactive) | -0.0865 (inactive)
23 | NC(=O)[C@@]1(CCS(=O)(=O)c2ccccc2)N=C(c2ccc(OCCCO)cc2)O[C@H]1c1ccccc1 | 1.11 (inactive) | 0.863 | -1.9 | -6.86 (inactive) | 0.0218 (inactive) | 0.56 (inactive)
24 | CCOC(=O)C[C@H]1[C@H](OC(=O)c2ccc(C(=O)c3ccccc3)cc2)[C@@H](NC(=O)c2ccc3ccccc3n2)c2cc(OCCCO)ccc2N1C(=O)c1ccc2ccccc2n1 | 0.545 (inactive) | 0.613 | -2.55 | -2.61 (inactive) | 0.226 (inactive) | 0.194 (inactive)
25 | C=C(COC)/C(=C/C[C@H](OC(C)=O)c1ccccc1OCCO)c1cnc2ccccc2c1 | 0.384 (inactive) | 0.0219 | -2.82 | -5.24 (inactive) | 0.134 (inactive) | 0.19 (inactive)
26 | CCN(CC)c1ccc(N2CC=CC34O[C@@H]5C=CCCOC(=O)C5[C@H]3C(=O)N(CCCO)[C@@H]4C2=O)cc1 (some centres not stated) | -0.658 (inactive) | -0.588 | -1.49 | -3.95 (inactive) | -0.28 (inactive) | -0.816 (inactive)
27 | COC(=O)c1c2oc(c1C(=O)OC)C(=O)N[C@H](Cc1ccccc1)Cn1nncc1C1(CCCCC1)NC(=O)N[C@H](CO)CC2 | 0.152 (inactive) | -0.0356 | 1.06 | -2.22 (inactive) | -0.971 (inactive) | -0.939 (inactive)
